Assay outcomes as filed in PubChem BioAssay.
TSHR antagonist – blocks TSH signaling through the human TSH receptor. P16473. TSHR-expressing cells, TSH-stimulated cAMP HTRF, 2 h; hits give low values. activity change, negative = inhibition, % at 11.5 µM. 330,000 tested, 0.2% active. AID 504810;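 active means activity change below a set negative limit, meaning inhibition stronger than a set level, cut at about -70% in these data; inconclusive means activity change between two set negative limits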; further: on the % scale 0 is the no-effect control and ±100 the full control effect
Target sequence (P16473 whole entry, looked up): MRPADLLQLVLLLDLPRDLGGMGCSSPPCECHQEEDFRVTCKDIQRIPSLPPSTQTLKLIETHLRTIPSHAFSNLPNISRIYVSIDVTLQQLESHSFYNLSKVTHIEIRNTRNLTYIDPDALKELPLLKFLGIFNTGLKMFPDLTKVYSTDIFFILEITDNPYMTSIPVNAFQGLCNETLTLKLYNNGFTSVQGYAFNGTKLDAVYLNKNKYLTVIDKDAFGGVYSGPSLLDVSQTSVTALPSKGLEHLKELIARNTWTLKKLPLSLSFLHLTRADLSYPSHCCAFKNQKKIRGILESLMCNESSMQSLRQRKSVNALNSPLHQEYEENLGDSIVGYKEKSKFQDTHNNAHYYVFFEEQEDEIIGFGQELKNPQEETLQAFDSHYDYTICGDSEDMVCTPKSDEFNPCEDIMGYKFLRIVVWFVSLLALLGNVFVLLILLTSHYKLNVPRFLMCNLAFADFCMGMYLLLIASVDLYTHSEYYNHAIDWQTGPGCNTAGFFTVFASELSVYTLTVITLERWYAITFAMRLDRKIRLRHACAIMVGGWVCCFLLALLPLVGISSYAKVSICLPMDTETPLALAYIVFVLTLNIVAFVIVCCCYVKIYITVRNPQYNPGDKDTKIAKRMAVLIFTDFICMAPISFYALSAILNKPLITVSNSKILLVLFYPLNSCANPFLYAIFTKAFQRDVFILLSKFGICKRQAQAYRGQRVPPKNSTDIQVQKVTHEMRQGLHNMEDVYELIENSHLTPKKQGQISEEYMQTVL
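TSHR-expressing cells were treated with compounds, then stimulated with TSH at EC80 (4nM final) for 2 hours at 37 deg C. Cellular cAMP was measured by HTRF competition between lysate cAMP and cAMP-d2 for a cryptate-labelled anti-cAMP antibody.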
DRD3 agonist – D3 dopamine receptor (human) agonism; P35462; D3R DiscoveRx beta-arrestin cells, luminescence, 90 min; max activation, %; 410,000 tested, 0.58% active; AID 652048; in the data active means max activation above about 30%; further: 0% is about no effect
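Agonist-mode cell screen: cells plated at 1500/well and incubated overnight at 37 °C, then exposed to library compounds for 90 min at 37 °C. Detection reagent was added for 30–60 min at room temperature, and luminescence was read.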
B2AR arrestin – agonists driving beta-arrestin recruitment to human beta2-adrenergic receptor. 330,000 tested, 0.02% active. beta-arrestin recruitment to beta2AR, cell-based reporter. Potency, µM (doses to about 46.1 µM), inactives show at the highest dose activation, hits mostly activators. P07550; active means well fitted activation curve with a large enough effect; inconclusive means small, poorly fitted or top-dose-only effect;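 further: potency means the concentration at half of the fitted maximal effect; 0% = DMSO controls and full agonism = EC100 isoproterenol or metaproterenol; nearly all actives have a fitted effect of over 65% in size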
DRD3 antagonist – D3 dopamine receptor (human) antagonism | P35462 | D3R cells, DiscoveRx beta-arrestin luminescence, antagonist mode; hits give low values | max response, negative = inhibition, % | 360,000 tested, 2.5% active; in the data active means max response below about -50%; inconclusive means no clear call, values can overlap the other calls; further: on the % scale 0 is the no-effect control and ±100 the full control effect
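Cells expressing the human receptor were seeded at 1500 cells/well, incubated overnight at 37 degrees C in 5% CO2, then exposed to library compounds with dopamine controls for 90 minutes at 37 degrees C before luminescent detection.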
* marks the source's active call; other numbers are inactive results; ? = inconclusive; / = no result shown; ! = not confirmed by another sample. Only some compounds are listed: those with a hit (about 2.9% of all), similar ones and a draw of the others.

SMILES	TSHR antagonist	DRD3 agonist	B2AR arrestin	DRD3 antagonist
COc1ccc(Cl)cc1N1CCN(CCNC(=O)Nc2ccccc2C)CC1	4.0	-17.4	0.2%	-131.1*
O=C(Cn1c(=O)nc(-c2ccccc2)c2ccccc21)N1CCN(c2ccc(F)cc2)CC1	/	3.8	/	/
COc1ccc(NC(=O)Cn2c(SCc3ccc(C)cc3)nc3cccnc32)c(OC)c1	/	38.8*	/	/
COc1cc(-c2ccc3c(=O)c4ccccc4sc3c2)cc(OC)c1OC	10.9	59.5*	-0.1%	100.6
CCN(c1ccccc1)S(=O)(=O)c1ccc(C(=O)NCC(c2cccs2)N(C)C)cc1 (centres undefined)	-3.2	-13.1	0.1%	-51.9*
CCS(=O)(=O)c1ccc2oc(SCC(=O)NCCC3=CCCCC3)nc2c1	-3.7	10.9	-0.5%	-51.0*
COc1ccc(CCNC(=O)Cn2c(=O)nc(-c3ccccc3F)c3cc(Cl)ccc32)cc1OC	/	-12.2	/	/
COc1nc(NC(C)C)nc(N(C#N)CN2C(=O)c3ccccc3S2(=O)=O)n1	-2.3	-3.2	-0.6%	-57.7*
CC(=O)N1CCN(C(C(=O)Nc2c(C)cccc2C)c2ccccc2OC(F)(F)F)CC1 (centres undefined)	/	4.6	/	9.5
Cc1ccc(OCCCCN2CCc3ccccc3C2)c(C)c1	5.4	-31.1	-1.1%	-106.2*
CCC1CCc2sc(C(=O)NCC(c3ccc(OC)cc3)N3CCOCC3)cc2C1 (centres undefined)	-4.5	-5.1	-0.2%	-90.5*
COC(=O)c1ccc(C)c(NS(=O)(=O)c2ccc(NC(C)=O)cc2)c1	-4.8	-8.3	0.0%	-54.6*
COc1cc(C)ccc1OCCCCNCc1ccccc1	-5.3	-14.3	-0.2%	-21.3
CCN1CCC(N(Cc2ccc3c(c2)OCO3)C(=O)Nc2cc(Cl)ccc2C(=O)OC)CC1	/	-26.5	/	/
O=[N+]([O-])c1ccc(-c2nc(C(Cl)Cl)c3ccccc3n2)cc1	-2.9	-13.1	-0.1%	-59.4*
COc1cc2c(cc1OC)[C@H](Cc1ccc(O)cc1)NCC2	1.2	-24.1	-0.7%	-62.4*
COc1ccc2nc(N(Cc3cccnc3)C(=O)c3ccc(Cl)cc3)sc2c1	/	59.5*	/	/
Cc1cc(C)cc(N2CC(c3nc4ccccc4n3C)CC2=O)c1 (centres undefined)	-1.9	-5.8	0.1%	-53.7*
Cc1c(C(=O)Nc2cccc(Cl)c2)oc2ccc(S(=O)(=O)N3CCC4(CC3)OCCO4)cc12	21.6	26.4	-0.7%	28.5
CC(C)C[C@H]1CNC(=O)C(=O)N1CC1CCN(CCc2ccccc2)CC1	/	-14.5	/	-76.3*
CC(=O)Nc1cccc(OCC(=O)NS(=O)(=O)c2ccc(C)cc2)c1	4.6	-28.2	0.2%	18.6
CC(C)c1ccc(NC(=O)C(C)N(c2ccccc2)S(C)(=O)=O)cc1 (centres undefined)	/	-8.9	/	/
COc1cccc(-c2c(-c3cc(OC)cc(OC)c3)n(C)c3ccc(-c4ccc5[nH]ccc5c4)cc23)c1	18.8	32.4*	-1.3%	30.0
COc1cc(/C=C(\C#N)c2nc3ccc(C)cc3[nH]2)c([N+](=O)[O-])cc1OC	8.2	-3.5	-0.5%	-52.2*
O=C(NCCc1ccccc1)c1ccc2c(c1)CCN2S(=O)(=O)c1ccc(Br)cc1	/	-6.9	/	/
SMILES	TSHR antagonist	DRD3 agonist	B2AR arrestin	DRD3 antagonist
COc1ccc(C)cc1NS(=O)(=O)c1ccc2c(c1)[C@H]1C=CC[C@H]1[C@@H](c1cccc(Cl)c1)N2	/	7.8	/	/
COc1cccc(CNc2nc3cc(-c4cccc(C(=O)NCCO)c4)sc3c(=O)n2C)c1	/	4.9	/	33.7
CCN(CCCNC(=O)c1cc2cc3ccc(OC)cc3nc2s1)c1ccccc1	0.0	2.8	-0.1%	/
COc1ccc(C(CNC(=O)c2cccc(NS(=O)(=O)c3ccccc3)c2)N2CCCC2)cc1 (centres undefined)	/	-2.0	/	-88.0*
O=C(NC1CCN(Cc2ccccc2)CC1)C1COc2ccccc2O1 (centres undefined)	1.3	0.6	3.8%	-78.2*
Cc1oc2c(cc(NS(=O)(=O)c3ccc(F)cc3)c3ccccc32)c1C(=O)OCc1ccccc1	/	10.1	/	/
C=Cc1ccc(Cn2ccn(-c3ccc(F)c(F)c3)c(=O)c2=O)cc1	/	-18.5	/	/
CCc1nnc(NC(=O)c2ccc3c(c2)C(=O)N(C(C)(C)C)C3=O)s1	-11.6	38.0*	0.4%	-24.5
CC1(C(=O)NCc2cccc3ccccc23)CCN1C(=O)C1(c2ccccc2)CC1 (centres undefined)	/	2.0	/	5.6
CCN(CC)S(=O)(=O)c1ccc2c(c1)N(CC(=O)Nc1cccc(C)c1C)C(=O)C1CCCN21 (centres undefined)	/	2.1	/	/
Cc1ncc([N+](=O)[O-])n1CCOC(=O)NC(Nc1ccc(F)cc1)C(Cl)(Cl)Cl (centres undefined)	4.0	0.2	0.0%	-9.5
O=C1C2CCCN2C(=O)N1CCCN1CCN(c2cccc(Cl)c2)CC1 (centres undefined)	4.1	-13.3	-0.7%	-50.3*
